PubChem BioAssay (NCI)
Compounds without any hit were thinned out: in the full panel of roughly 83,000, 20% have a hit.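 Single-dose data. Exposure time 48 hours. Values below 10 considered active.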 Values without a mark were called inactive. Calls of active or inactive are those of the source.

test system: NCI-H522 lung; assay: NCI-60 one-dose screen, 48 h (100 = growth as untreated, 0 = no growth, -100 = all killed); settings: 10 µM
Description: Growth inhibition of the NCI-H522 human Non-Small Cell Lung tumor cell line is measured as a screen for anti-cancer activity. Cells are grown in 96 well plates and exposed to the test compound for 48 hours. Compounds are tested at a single concentration, which is 10^-5 M for most compounds. The reported endpoint is percent growth (GI% or GIPRCNT), where numbers from 0 - 100% represent growth inhibition, and numbers from -100% - 0 represent cell death. For example, a value of 40 represents 60% growth inhibition. A value of 0 means no net growth occurred over the course of the experiment. A value of -40 indicates 40% of cells at the beginning of the experiment died by the end of the experiment. A value of -100 means all cells are dead at the end of the experiment.
NCI-60 Human Tumor Cell Lines Screen was performed using the standard one-dose NCI protocol, which is described in more detail at https://dtp.cancer.gov/discovery_development/nci-60/default.htm.
Compounds with GIPRCNT values below 10 were considered active. Activity score was based on GIPRCNT using the following formula: […]
Score is 0 for GIPRCNT values of 100 or above, 50 for GIPRCNT values of 0, and 100 for GIPRCNT values of -100.

| Compound | growth |
| --- | --- |
| O=S(=O)(Oc1ccc(-c2ccc3sccc3c2)cc1)c1ccc(F)cc1 | 87.7% |
| CN(C)CCCOc1ccc(NC2=C(Cl)C(=O)C(Nc3ccc(OCCCN(C)C)cc3)=C(Cl)C2=O)cc1 | -75.2% (active) |
| COc1nc2c(c(=O)n1C)CN(c1ccccc1)C(=O)C(C)N2 (stereo not given) | 84.6% |
| Nc1ccc(CC[C@H]2CCC/C=C/[C@@H]3C[C@H](O)C[C@H]3[C@H](O)/C=C/C(=O)O2)cc1 | -46.6% (active) |
| N#Cc1c(N)nc(-c2cc(F)cc(C(F)(F)F)c2)nc1-c1ccccc1F | 68.3% |
| COCCn1cc(-c2nc(-c3cccnc3)cs2)c2cc(F)ccc21 | 70.6% |
| O=C(Nc1nc(-c2ccccc2)nc2c1sc(=S)n2-c1ccccc1)C(F)(F)F | 86.6% |
| COc1cc2c3c(n(C4CCNCC4)c(=O)c2cc1OC)-c1cc2c(cc1C3=O)OCO2 | -44.3% (active) |
| COc1ccc(/C(=N\N)C(=O)c2ccccc2)cc1 (tested in a mixture with another compound) | 72.7% |
| COc1cc(-c2csc(NC(=O)Nc3ccc(Cl)c(C(F)(F)F)c3)n2)cc(OC)c1OC | -25.4% (active) |
| CCN(CC)CCOc1cccc2c1C(=O)c1ccccc1C2=O | 84.3% |
| CC(C)(C)OC(=O)N1CCc2c(sc3ncnc(N/N=C/c4cccc5ccccc45)c23)C1 | 16% |
| CC(C)C1=C(O)C2=C(C(=O)C1=O)[C@@]1(C)CCCC(C)(C)[C@@H]1CC2 | 86.9% |
| Cc1cc(SC#N)cc(C(C)(C)C)c1O | 68.1% |
| CCn1c(CSc2nc3ccccc3c(=O)n2CCc2ccccc2)n[nH]c1=S | -5% (active) |
| O=C(CSc1nccc(Nc2cccc3ccccc23)n1)c1ccc(Cl)cc1 | 81.9% |
| CCOC(=O)CC(S(=O)(=O)c1ccccc1)S(=O)(=O)c1ccccc1 | -11.9% (active) |
| CCN(CC)CC(=O)N(CC)c1ccc(C)c(Cl)c1 | 83.8% |
| CCOC(=O)c1cc(C(=O)c2cc(OC)c(OC)c(OC)c2)n2ncc3ccccc3c12 | 39.6% |
| CS(=O)(=O)c1nccc(-c2c(-c3cccc(O)c3)nc3sccn23)n1 | -2.17% (active) |

| Compound | growth |
| --- | --- |
| COc1ccc(Cl)cc1Nc1nc(C(F)(F)F)ccc1C(=O)N/N=C/c1ccc(Cl)cc1 | 31.6% |
| O=[N+]([O-])c1cccc(/C=N/NC(=S)NC23CC4CC(CC(C4)C2)C3)c1 | 88.8% |
| COc1ccc(-c2n[nH]nc2-c2cc(OC)c(OC)c(OC)c2)cc1 | -24.5% (active) |
| CC1=CC2C(C(O)CC3(C)C2CC(C)C32OCOC23COCO3)C2(C)C/C(=C/O)C(=O)C=C12 (stereo not given) | -26.7% (active) |
| O=C(CCc1nnc2sc(-c3cc(O)c(O)c(O)c3)nn12)c1nc2ccccc2[nH]1 | 98.3% |
| COc1ccc(C2CC(c3cccs3)=NN2c2ccc(S(N)(=O)=O)cc2)cc1 (stereo not given) | 69.6% |
| CN1CCc2c(sc3nc4n(-c5ccc(Cl)cc5)c(=O)[nH]n4c(=O)c23)C1 | 77.9% |
| O=C(Nc1ccc2c(O)cc(S(=O)(=O)O)cc2c1)c1ccc([N+](=O)[O-])cc1 | 84.7% |
| COc1ccc(/C=C2\CCCC3=C2N=C2SC(C)=CN2C3c2ccc(OC)cc2)cc1 (stereo not given) | 89.6% |
| COc1ccc(-c2cc(-c3ccc(Cl)cc3)nc(SCCCC(=O)NO)n2)cc1OC | -5.35% (active) |
| Cc1cc(=O)n2nnc3cc(Cl)c(Cl)cc3n12 | 53.9% |
| Cc1nn(-c2ccccc2)c2nc(Cl)c(C=O)c(-c3ccccc3)c12 | 106% |
| C[C@@H](C[C@H](CCO)c1ccccc1)c1ccc2ccccc2c1 | -53.9% (active) |
| CCOC(=O)C1C(C(=O)OCC)C2C(=O)C3C(C(=O)OCC)C(C(=O)OCC)C3C(=O)C12 (stereo not given) | 104% |
| COc1ccc(-c2nc(-c3nc4ccc(C)cc4[nH]3)cc3c2[nH]c2ccccc23)cc1 | 14.7% |
| Fc1ccc2[nH]cc(-c3nc(-c4ccsc4)cs3)c2c1 | 79.2% |
| COc1cc(-c2csc(NC(=O)Nc3cc(C(F)(F)F)cc(C(F)(F)F)c3)n2)cc(OC)c1OC | -14.6% (active) |
| CC(=O)N[C@H](C(=O)N[C@@H](CCCNC(=N)N)C(=O)N[C@@H](CCCCN)C(=O)N[C@@H](CCCNC(=N)N)C(=O)N[C@]1(C)CCC/C=C\CCC[C@@](C)(C(=O)N[C@@H](CC(C)C)C(=O)N[C@@H](CC(C)C)C(=O)N[C@@H](CCC(N)=O)C(=O)N[C@@H](CCC(=O)O)C(=O)N[C@@H](CCCNC(=N)N)C(=O)N[C@@H](CCC(=O)O)C(=O)N[C@@H](CC(C)C)C(=O)N[C@H](C(=O)N[C@@H](CCC(=O)O)C(N)=O)C(C)C)NC(=O)[C@H](CCCNC(=N)N)NC(=O)[C@H](CC(C)C)NC1=O)C(C)C | 96.8% |
| COc1ccc(-c2nn(-c3cccc(Cl)c3)cc2-c2cc(-c3ccccc3)nc(N)n2)cc1 | 45.8% |
| CCN(CC)CCCC(Nc1c2ccc(Cl)cc2nc2ccc(OC)cc12)c1ccc(F)cc1 (stereo not given) | -24.3% (active) |
